Among the data in PubChem BioAssay AID720605 (Broad Institute, 2013) are outcome values, retold here.

Results with a measured potency or affinity are listed apart. Calls of active or inactive are those of the source.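 Rule for the calls: active = cell viability signal falls with a fitted half-maximal concentration within twice the top dose at all three treatment times; inconclusive = treatment times give differing calls; inactive = every treatment time called inactive.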

This test is described as follows: cytotoxicity in U-251 CNS tumor cells – cell-based, Alamar Blue fluorescence, 8/24/48 h, dry powder, HRAS target identification, dose response (AID 720605). The settings on record: U-251 glioblastoma viability, 8-48 h; series mostly up to 35 µM.

In the case of `CCC(=O)N(c1ccc(OC)c(Cl)c1)C(C(=O)NCCc1ccccc1)c1cccs1` (configuration not stated), the result was inactive.

In the case of `Cc1onc(C(=O)N2CCN(C(c3ccncc3)c3ccncc3)CC2)c1[N+](=O)[O-]`, the molecule was called inactive.
